The supplement of paper PMC11732987, “Enantioselective OTUD7B fragment discovery through chemoproteomics screening and high-throughput optimisation” (Communications Chemistry, 2025)
A number with no mark means an inactive call.

What was measured:
Assay in all cases: log2 ratio of Biotin-Ahx-Ub-VS probe labelling (fragment/DMSO); higher = less target engagement (more negative = stronger competition), active = hit call of the paper (q ≤ 0.05, log2 ratio ≤ -1)
Conditions in all cases: compound concentration: 200 uM; treatment time: 3 h
USP19 = molecular target: T1, USP19 (UniProt O94966)
T1 sequence (whole entry): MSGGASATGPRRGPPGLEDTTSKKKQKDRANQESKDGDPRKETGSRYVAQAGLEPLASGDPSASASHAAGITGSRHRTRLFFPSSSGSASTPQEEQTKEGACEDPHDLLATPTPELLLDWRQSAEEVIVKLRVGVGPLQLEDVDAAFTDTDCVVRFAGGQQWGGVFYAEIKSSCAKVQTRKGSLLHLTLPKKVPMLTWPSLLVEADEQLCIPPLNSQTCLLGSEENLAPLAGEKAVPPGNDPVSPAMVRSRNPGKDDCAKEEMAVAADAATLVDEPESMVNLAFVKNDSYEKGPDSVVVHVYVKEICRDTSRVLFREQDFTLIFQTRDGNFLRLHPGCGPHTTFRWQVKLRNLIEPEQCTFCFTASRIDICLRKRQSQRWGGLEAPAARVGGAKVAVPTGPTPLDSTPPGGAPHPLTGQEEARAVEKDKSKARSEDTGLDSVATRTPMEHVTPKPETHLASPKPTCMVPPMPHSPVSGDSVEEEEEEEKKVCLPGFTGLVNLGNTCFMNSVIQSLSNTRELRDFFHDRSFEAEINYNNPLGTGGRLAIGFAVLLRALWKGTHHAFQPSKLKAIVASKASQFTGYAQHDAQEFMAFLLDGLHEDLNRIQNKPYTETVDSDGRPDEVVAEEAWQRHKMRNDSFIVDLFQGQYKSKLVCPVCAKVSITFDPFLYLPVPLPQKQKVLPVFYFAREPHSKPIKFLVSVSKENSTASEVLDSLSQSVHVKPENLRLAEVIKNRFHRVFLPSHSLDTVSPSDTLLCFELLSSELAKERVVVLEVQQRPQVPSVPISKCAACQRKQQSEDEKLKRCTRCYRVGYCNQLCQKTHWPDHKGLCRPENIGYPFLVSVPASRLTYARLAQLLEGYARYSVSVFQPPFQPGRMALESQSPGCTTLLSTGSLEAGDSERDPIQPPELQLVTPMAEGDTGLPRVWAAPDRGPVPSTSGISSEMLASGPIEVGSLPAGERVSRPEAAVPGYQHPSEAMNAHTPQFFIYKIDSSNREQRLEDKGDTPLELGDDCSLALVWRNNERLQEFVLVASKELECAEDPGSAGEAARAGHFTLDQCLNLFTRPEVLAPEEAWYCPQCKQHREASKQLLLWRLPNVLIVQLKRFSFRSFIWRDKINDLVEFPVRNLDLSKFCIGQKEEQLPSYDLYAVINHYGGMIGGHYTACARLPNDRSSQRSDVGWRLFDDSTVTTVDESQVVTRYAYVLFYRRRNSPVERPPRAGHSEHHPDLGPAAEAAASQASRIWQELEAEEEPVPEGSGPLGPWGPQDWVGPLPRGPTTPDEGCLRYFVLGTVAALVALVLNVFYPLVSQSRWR
How it was run: (§1)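 The table lists average log2 ratios of fragment over vehicle, from an unpaired t-test on global-median-normalised Spectronaut label-free quantities. Proteins with ≥2 unique peptides were used. Samples were HEK293T lysate (495 µg) treated in triplicate with fragment at 200 µM or vehicle for 3 h, then with Biotin-Ahx-Ub-VS (0.5 µM final) for 1 h, with labelled DUBs NeutrAvidin-enriched and run by diaPASEF LC-MS/MS.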

USP22 = molecular target: T2, USP22 (UniProt Q9UPT9)
T2 sequence (whole entry): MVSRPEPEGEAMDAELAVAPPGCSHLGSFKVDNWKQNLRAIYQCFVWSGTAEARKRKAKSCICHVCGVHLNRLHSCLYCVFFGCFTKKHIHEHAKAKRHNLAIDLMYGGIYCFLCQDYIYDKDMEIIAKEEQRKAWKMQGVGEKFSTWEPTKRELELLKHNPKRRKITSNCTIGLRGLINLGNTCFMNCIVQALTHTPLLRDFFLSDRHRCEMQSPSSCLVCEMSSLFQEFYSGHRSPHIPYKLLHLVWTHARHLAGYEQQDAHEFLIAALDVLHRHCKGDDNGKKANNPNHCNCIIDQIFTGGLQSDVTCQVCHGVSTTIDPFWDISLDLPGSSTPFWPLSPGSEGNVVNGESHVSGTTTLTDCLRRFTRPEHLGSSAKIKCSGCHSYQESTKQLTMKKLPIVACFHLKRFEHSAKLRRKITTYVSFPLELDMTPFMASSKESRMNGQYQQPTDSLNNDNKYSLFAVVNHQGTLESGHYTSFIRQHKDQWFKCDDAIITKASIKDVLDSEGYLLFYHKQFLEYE
How it was run: as §1

USP24 = USP24 (UniProt Q9UPU5)
How it was run: as §1

USP25 = molecular target: T3, USP25 (UniProt Q9UHP3)
T3 sequence (whole entry): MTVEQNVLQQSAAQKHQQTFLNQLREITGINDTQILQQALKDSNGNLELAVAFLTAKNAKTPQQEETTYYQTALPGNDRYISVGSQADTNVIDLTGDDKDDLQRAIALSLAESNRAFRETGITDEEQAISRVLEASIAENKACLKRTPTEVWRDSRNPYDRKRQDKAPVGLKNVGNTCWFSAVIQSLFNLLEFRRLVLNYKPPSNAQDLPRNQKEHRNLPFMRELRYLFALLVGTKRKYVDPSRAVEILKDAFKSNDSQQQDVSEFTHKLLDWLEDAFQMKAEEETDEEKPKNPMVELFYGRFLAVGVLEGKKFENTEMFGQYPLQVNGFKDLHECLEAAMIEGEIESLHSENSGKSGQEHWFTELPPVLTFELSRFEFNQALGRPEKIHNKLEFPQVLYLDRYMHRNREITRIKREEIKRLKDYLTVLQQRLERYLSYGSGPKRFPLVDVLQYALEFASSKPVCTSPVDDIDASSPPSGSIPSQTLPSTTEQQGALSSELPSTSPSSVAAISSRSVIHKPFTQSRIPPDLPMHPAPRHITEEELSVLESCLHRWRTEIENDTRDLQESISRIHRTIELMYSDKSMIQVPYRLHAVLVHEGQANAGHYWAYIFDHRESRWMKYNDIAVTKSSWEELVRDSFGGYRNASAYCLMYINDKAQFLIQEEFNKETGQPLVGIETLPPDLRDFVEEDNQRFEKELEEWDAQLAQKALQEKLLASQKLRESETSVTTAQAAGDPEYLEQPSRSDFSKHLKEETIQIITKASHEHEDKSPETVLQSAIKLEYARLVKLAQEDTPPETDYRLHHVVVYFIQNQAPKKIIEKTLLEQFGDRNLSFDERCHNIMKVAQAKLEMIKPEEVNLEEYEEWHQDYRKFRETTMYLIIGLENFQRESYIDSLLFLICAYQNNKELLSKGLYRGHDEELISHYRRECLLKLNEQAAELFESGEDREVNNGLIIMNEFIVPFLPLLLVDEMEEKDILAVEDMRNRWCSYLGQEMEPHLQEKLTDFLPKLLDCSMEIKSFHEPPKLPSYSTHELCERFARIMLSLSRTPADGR
How it was run: as §1

USP28 = molecular target: T4, USP28 (UniProt Q96RU2)
T4 sequence (whole entry): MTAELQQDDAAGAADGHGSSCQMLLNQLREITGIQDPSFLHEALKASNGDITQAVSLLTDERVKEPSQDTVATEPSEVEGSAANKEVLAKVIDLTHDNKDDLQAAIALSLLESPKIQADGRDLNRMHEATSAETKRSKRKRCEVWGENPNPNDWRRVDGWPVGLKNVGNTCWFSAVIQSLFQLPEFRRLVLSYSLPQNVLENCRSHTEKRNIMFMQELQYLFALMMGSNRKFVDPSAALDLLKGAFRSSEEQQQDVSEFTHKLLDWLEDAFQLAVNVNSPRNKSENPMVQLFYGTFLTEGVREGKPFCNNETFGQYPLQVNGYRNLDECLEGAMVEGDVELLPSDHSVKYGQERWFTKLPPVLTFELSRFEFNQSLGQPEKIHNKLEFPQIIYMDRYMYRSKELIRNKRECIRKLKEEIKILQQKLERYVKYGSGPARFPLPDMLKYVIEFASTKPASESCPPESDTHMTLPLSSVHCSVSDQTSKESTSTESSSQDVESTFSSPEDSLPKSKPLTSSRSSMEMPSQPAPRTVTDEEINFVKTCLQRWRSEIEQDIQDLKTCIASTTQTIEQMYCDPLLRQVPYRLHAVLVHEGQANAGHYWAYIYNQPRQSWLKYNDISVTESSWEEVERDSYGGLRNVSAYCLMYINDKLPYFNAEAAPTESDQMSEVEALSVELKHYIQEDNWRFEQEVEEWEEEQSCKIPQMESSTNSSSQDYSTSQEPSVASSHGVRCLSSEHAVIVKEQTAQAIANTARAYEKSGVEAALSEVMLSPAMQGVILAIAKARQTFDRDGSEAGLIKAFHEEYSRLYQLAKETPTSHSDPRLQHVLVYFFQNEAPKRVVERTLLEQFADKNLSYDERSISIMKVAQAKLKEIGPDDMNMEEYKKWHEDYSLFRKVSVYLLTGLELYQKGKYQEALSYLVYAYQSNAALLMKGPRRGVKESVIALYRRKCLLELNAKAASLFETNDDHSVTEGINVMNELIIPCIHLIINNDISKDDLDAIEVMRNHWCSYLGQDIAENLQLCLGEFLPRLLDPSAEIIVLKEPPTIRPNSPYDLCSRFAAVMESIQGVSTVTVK
How it was run: as §1

Sequence of USP24 (Q9UPU5 whole entry): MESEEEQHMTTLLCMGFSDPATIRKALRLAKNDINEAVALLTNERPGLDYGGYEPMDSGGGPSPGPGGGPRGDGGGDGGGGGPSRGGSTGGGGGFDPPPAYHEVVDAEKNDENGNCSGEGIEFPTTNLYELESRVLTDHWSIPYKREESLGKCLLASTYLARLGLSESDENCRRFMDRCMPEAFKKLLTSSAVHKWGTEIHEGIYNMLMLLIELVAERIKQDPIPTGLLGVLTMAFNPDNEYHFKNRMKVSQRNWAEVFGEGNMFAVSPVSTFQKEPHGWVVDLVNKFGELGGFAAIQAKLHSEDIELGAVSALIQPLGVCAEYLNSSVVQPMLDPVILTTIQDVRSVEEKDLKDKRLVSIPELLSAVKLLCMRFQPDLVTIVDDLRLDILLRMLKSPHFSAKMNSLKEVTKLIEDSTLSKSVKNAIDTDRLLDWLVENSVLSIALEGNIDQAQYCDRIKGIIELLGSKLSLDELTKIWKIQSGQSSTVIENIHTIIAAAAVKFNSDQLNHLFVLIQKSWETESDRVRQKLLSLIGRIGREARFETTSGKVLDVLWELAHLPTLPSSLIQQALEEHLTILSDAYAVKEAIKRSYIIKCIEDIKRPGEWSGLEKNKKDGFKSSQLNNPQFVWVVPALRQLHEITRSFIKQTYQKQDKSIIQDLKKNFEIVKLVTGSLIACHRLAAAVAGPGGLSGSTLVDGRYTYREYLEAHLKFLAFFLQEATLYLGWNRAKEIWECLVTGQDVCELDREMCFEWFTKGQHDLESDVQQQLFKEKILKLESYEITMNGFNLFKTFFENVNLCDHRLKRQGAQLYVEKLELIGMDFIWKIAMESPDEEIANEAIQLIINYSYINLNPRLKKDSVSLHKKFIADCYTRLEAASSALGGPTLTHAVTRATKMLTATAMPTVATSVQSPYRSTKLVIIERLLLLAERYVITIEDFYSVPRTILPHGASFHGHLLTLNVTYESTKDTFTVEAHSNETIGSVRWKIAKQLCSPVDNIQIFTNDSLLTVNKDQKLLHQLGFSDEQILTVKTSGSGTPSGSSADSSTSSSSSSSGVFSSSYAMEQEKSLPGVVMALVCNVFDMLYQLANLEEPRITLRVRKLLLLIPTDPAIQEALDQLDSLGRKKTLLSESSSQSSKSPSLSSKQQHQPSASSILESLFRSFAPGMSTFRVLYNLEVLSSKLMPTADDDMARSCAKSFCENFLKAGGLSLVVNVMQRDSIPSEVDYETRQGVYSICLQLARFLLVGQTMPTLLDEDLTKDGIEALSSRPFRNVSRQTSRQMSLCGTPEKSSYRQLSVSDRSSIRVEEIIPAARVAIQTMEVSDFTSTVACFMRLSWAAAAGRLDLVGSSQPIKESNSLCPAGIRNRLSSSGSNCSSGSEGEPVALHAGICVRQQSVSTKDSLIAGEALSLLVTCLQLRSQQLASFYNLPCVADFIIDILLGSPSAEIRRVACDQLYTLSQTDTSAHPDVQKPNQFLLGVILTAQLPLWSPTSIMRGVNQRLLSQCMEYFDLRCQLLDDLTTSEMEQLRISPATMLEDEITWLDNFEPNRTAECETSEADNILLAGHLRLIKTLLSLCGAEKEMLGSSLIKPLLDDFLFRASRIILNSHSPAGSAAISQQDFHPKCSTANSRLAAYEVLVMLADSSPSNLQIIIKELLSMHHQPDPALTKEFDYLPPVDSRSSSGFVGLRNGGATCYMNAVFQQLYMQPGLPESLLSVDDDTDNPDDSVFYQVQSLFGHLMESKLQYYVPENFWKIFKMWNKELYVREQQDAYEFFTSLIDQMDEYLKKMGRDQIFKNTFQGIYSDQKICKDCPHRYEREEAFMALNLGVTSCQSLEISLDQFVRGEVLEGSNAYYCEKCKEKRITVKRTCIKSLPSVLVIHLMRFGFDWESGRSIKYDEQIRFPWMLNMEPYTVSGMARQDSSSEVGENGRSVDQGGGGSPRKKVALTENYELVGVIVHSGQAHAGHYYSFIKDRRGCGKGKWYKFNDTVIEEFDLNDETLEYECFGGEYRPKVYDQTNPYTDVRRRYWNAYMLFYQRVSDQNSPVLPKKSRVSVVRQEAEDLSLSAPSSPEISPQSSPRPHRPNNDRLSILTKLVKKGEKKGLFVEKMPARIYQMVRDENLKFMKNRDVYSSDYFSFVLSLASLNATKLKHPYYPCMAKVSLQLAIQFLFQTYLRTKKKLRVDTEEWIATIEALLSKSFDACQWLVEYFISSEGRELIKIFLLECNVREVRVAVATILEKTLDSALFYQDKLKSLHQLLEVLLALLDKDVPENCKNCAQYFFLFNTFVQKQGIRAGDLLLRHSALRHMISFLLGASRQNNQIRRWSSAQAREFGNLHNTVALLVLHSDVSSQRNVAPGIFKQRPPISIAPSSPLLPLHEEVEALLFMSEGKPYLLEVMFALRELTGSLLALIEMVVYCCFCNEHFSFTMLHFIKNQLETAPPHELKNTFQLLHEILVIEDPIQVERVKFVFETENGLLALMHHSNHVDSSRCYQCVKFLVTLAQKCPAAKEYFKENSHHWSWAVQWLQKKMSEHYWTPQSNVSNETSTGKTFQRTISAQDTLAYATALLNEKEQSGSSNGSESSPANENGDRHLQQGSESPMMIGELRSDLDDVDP

CN1C(=O)c2ccc(NC(=O)CCl)cc2C1=O
log2 ratio of Biotin-Ahx-Ub-VS probe labelling (USP19): -0.358 | log2 ratio of Biotin-Ahx-Ub-VS probe labelling (USP22): 0.0519 | log2 ratio of Biotin-Ahx-Ub-VS probe labelling (USP24): -0.467 | log2 ratio of Biotin-Ahx-Ub-VS probe labelling (USP25): -1.54 (active) | log2 ratio of Biotin-Ahx-Ub-VS probe labelling (USP28): -1.5 (active)
